# Experimental data as given in PubChem BioAssay.
# The source made the active and inactive calls. Unless noted, the rule behind the calls is not given here.
# Columns and labels:
# [1] = test system: Wnt5a (protein binding on small-molecule microarray); assay: Wnt5a binders on small-molecule microarray, primary screen, biophysical, 635/667 nm fluorescence (AID 1142); conditions: 635 nm fluorescence, higher = more signal;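 note: fluorescence read at 667 nm with signal to noise per printed feature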
# [2] = cell viability in Huh7 cells, primary screen, cytotoxicity control for HCV replication inhibitor project, CellTiter-Glo luminescence, basal, 48 h (AID 1143); conditions: Huh7 HCV replicon, higher = more signal, called active from +8 up or from −8 down;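 note: Huh7 hepatoma cells carrying a hepatitis C replication reporter with no stimulus; test concentration not given here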
# [3] = P. aeruginosa biofilm formation inhibitors, primary screen, PAO1 strain, BacTiter-Glo luminescence, LB-PBS (AID 1144); conditions: 12 h, higher = more signal
# [4] = CREB reporter modulators without forskolin, primary screen, cell-based, PC12, CRE-LacZ reporter, unstimulated (AID 1145); conditions: no forskolin, luminescence, 4.5 h, higher = more signal, called active from +8 up or from −8 down
# [5] = CREB reporter modulators under forskolin, primary screen, cell-based, PC12, CRE-LacZ reporter, forskolin-stimulated (AID 1146); conditions: luminescence, 4.5 h, higher = more signal, called active from +8 up or from −8 down;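 note: PC12 cells with 6xCRE LacZ reporter stimulated by forskolin 10 µM; beta-galactosidase reporter signal reflecting CREB driven transcription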
# [6] = biological target: Streptavidin (Streptomyces avidinii) (UniProt P22629); assay: streptavidin binders on small-molecule microarray, primary screen, artefact control for SMM compound annotation, biophysical, 635/667 nm fluorescence (AID 1147); conditions: streptavidin binding, higher = more signal;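 note: signal reflects streptavidin binding to arrayed compounds as a control protein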
# Chain of Streptavidin (Streptomyces avidinii) (P22629 whole entry, looked up): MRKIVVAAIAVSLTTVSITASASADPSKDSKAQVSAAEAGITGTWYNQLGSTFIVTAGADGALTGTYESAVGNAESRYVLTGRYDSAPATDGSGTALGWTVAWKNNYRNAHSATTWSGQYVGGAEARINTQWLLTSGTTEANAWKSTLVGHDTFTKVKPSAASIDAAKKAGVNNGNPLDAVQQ
# [7] = small-molecule binders of probe aInhba, primary screen, biochemical, small-molecule microarray, 635/667 nm fluorescence (AID 1148); conditions: higher = more signal;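 note: score merges 667nm spot fluorescence with signal-to-noise for antibody binding to printed compounds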
# Torsin-1A (Homo sapiens) [8] = biological target: Torsin-1A (Homo sapiens) (UniProt O14656); assay: torsin A binders from cell lysate, primary screen, small-molecule microarray, wild-type, 635/667 nm (AID 1149); conditions: COS7 hTOR1A-WT lysate, 635 nm fluorescence, higher = more signal
# Chain of Torsin-1A (Homo sapiens) (O14656 whole entry, looked up): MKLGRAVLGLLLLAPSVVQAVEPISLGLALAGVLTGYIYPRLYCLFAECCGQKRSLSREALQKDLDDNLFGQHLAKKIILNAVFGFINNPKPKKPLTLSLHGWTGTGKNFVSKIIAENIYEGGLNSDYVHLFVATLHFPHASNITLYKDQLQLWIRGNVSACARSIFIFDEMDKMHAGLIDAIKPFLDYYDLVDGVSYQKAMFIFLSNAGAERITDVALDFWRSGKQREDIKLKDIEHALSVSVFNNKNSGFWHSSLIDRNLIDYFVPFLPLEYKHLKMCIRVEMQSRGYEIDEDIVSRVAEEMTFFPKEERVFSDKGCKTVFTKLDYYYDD
# Torsin-1A (Homo sapiens) [9] = biological target: Torsin-1A (Homo sapiens) (UniProt O14656); assay: small-molecule binders of mutant TOR1A in lysate, primary screen, cell lysate, small-molecule microarray, COS7 lysate, 635/667 nm fluorescence (AID 1150); conditions: COS7 hTOR1A mutant lysate, 635 nm fluorescence, higher = more signal;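 note: score pools 667 nm emission and signal to noise measuring lysate protein binding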
# [10] = test system: Sonic hedgehog protein (Shh); assay: small-molecule binders of Shh protein, primary screen, biochemical, small-molecule microarray, 635/667 nm fluorescence (AID 1151); conditions: small-molecule microarray binding, 635 nm fluorescence; higher = more signal;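 note: Shh protein binding to compounds spotted on small-molecule microarray slides; score combines spot fluorescence intensity with signal-to-noise across triplicate slides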
# [11] = E. coli DRC41 culture turbidity changes, primary screen, E. coli filamentation inducer project, strain DRC41, OD650, 48 h (AID 1152);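 note: E. coli MC1000 strain DRC41 lacking acrAB efflux pump and sulA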; conditions: E. coli DRC41 (acrAB sulA), higher = more signal, called active from +8 up or from −8 down
# [12] = small-molecule binders of probe aLefty1, primary screen, biochemical, small-molecule microarray, 635/667 nm fluorescence (AID 1153); conditions: higher = more signal;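 note: score merges spot fluorescence with signal-to-noise ratio from the scanned slide images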
# [13] = PSAC antagonists in infected red cells, primary screen, cell-based, P. falciparum Indochina, OD700, 1 h (AID 1154); conditions: P. falciparum Indochina infected RBC osmotic lysis, higher = more signal, called active from +8 up or from −8 down
# [14] = PSAC antagonists in infected red cells, primary screen, cell-based, P. falciparum Indochina, OD700, 2 h (AID 1155);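 note: lysis reports solute entry through the parasite surface anion channel PSAC; channel blockers reduce lysis of infected cells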; conditions: P. falciparum Indochina infected erythrocytes, osmotic lysis OD700; higher = more signal, called active from +8 up or from −8 down
# [15] = osmotic lysis modulators in infected erythrocytes, primary screen, PSAC antagonist project, cell-based, P. falciparum Indochina, OD700, 3 h (AID 1156); conditions: higher = more signal, called active from +8 up or from −8 down
# [16] = PSAC antagonists in infected red cells, primary screen, cell-based, P. falciparum Indochina, OD700, 18 h (AID 1157); conditions: P. falciparum Indochina infected erythrocytes, osmotic lysis OD700, 18 h; higher = more signal, called active from +8 up or from −8 down
# [17] = modulators of S6 phosphorylation in cells, primary screen, cell-based, A549, cytoblot, luminescence, serum-stimulated (AID 1158); conditions: A549 phospho-S6 cytoblot, 5 h, higher = more signal;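 note: serum-stimulated A549 lung adenocarcinoma cells; signal is phosphorylated S6 detected by cytoblot immunostaining with HRP secondary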
# [18] = biological target: NADPH oxidase 2 (Homo sapiens) (UniProt P04839); assay: NOX2-dependent H2O2 signal modulators, primary screen, NOX inhibitor project, cell-based, HEK293-NOX2, PMA-stimulated, Amplex Red fluorescence (AID 1159); conditions: 45 min, higher = more signal, called active from +8 up or from −8 down; note: test concentration not given here
# Chain of NADPH oxidase 2 (Homo sapiens) (P04839 whole entry, looked up): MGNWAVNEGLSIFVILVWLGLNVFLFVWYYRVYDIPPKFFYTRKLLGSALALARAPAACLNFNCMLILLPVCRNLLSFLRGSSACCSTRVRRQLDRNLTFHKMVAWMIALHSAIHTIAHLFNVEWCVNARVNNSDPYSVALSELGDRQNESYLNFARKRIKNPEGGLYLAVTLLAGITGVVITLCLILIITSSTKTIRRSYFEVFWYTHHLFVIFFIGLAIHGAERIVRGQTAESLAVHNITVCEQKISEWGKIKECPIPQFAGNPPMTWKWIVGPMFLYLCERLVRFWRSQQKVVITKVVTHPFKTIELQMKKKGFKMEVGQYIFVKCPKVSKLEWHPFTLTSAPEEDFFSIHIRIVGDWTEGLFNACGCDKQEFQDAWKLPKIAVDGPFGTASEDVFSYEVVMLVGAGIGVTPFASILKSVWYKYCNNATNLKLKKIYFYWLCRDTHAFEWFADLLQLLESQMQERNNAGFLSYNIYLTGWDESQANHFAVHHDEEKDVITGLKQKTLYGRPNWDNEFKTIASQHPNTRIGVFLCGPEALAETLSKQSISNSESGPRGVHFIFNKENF
# [19] = biological target: NADPH oxidase 4 (Homo sapiens) (UniProt Q9NPH5); assay: NOX4-dependent H2O2 signal modulators, primary screen, NOX inhibitor project, cell-based, HEK293-NOX4, tetracycline-induced, Amplex Red fluorescence (AID 1160); conditions: 45 min, higher = more signal, called active from +8 up or from −8 down
# Chain of NADPH oxidase 4 (Homo sapiens) (Q9NPH5 whole entry, looked up): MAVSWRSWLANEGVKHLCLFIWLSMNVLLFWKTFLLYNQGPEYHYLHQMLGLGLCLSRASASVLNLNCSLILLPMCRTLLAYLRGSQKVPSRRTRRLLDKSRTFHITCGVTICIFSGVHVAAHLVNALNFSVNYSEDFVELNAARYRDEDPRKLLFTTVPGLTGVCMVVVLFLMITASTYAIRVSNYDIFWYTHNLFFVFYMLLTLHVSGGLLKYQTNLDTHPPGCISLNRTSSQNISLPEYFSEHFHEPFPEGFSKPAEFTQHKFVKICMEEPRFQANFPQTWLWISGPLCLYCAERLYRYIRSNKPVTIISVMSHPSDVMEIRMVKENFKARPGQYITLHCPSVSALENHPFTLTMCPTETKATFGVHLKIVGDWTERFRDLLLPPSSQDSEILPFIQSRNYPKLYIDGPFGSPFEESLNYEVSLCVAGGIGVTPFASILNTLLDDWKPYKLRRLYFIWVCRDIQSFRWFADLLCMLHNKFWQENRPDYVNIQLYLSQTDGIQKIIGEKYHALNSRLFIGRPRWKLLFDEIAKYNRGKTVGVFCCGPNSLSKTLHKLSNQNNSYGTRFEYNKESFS
# [20] = biological target: NADPH oxidase 5 (Homo sapiens) (UniProt Q96PH1); assay: NOX5-dependent H2O2 signal modulators, primary screen, NOX inhibitor project, cell-based, HEK293-NOX5, Amplex Red fluorescence (AID 1161); conditions: HEK293-NOX5, ionomycin, 45 min, higher = more signal
# Chain of NADPH oxidase 5 (Homo sapiens) (Q96PH1 whole entry, looked up): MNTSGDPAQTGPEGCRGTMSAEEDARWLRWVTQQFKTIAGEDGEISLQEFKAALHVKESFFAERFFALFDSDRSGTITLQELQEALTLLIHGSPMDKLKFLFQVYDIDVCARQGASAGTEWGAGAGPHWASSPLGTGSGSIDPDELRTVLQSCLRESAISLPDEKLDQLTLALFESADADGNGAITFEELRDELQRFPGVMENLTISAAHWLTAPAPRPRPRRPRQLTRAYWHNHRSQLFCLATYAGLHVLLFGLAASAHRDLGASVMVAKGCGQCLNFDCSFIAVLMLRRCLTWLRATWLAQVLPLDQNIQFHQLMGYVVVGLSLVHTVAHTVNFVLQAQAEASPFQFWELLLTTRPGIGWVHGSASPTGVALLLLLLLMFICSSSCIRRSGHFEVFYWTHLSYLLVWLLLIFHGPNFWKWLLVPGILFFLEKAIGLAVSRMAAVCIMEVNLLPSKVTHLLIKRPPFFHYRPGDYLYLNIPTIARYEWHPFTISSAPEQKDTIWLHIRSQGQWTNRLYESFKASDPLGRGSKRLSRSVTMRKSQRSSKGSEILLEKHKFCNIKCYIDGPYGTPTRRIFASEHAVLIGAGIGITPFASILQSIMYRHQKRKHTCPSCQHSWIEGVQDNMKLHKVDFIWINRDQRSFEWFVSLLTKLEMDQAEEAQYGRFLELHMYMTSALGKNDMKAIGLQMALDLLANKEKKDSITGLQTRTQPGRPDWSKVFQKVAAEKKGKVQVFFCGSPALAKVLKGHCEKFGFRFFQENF
SMILES,composite z-score [1],z-score [2],z-score [3],z-score [4],z-score [5],composite z-score [6],composite z-score [7],composite z-score (Torsin-1A (Homo sapiens) [8]),composite z-score (Torsin-1A (Homo sapiens) [9]),composite z-score [10],z-score [11],composite z-score [12],z-score [13],z-score [14],z-score [15],z-score [16],z-score [17],z-score [18],z-score [19],z-score [20]
O=C1CS(=O)(=O)C(c2cccc([N+](=O)[O-])c2)N1c1ccccc1 (stereo not given),0.388,-1.67 (inactive),-1.16 (inactive),-0.231 (inactive),-1.44 (inactive),0.392,1.03,0.909,0.655,0.781,2.48 (inactive),0.683,-0.625 (inactive),-1.38 (inactive),-0.903 (inactive),-1.68 (inactive),1.93,0.227 (inactive),0.38 (inactive),1.79
COCCOC(=O)N1C(=O)[C@@]2(c3cc(C#CC4(O)CCCCCC4)ccc31)[C@H](c1ccc(O)cc1)N1[C@H](c3ccccc3)[C@H](c3ccccc3)OC(=O)[C@H]1[C@@H]2C(=O)N1CCN(c2ncccn2)CC1,0.623,-1.53 (inactive),-0.127 (inactive),-0.141 (inactive),0.0053 (inactive),1.33,-0.0918,0.49,0.813,0.185,-0.533 (inactive),0.477,0.138 (inactive),0.525 (inactive),-0.166 (inactive),-0.0236 (inactive),0.159,1.54 (inactive),0.996 (inactive),1.11
CC(c1ccccc1)C(O)C1C=CC2C(=O)N(C)C(=O)C2N1Nc1ccccc1 (stereo not given),0.462,0.481 (inactive),-0.0225 (inactive),0.0535 (inactive),-0.0744 (inactive),1.62,0.562,0.112,0.299,-0.353,-1.14 (inactive),0.146,0.627 (inactive),0.782 (inactive),-0.0204 (inactive),0.999 (inactive),-0.945,-1.51 (inactive),-3.77 (inactive),-3.26
[N-]=[N+]=Nc1ccccc1[C@@H]1OC(c2ccc(OCCCO)cc2)=N[C@]1(Cc1ccccc1)C(=O)N1CCCCC1,0.906,-4.4 (inactive),0.316 (inactive),0.241 (inactive),-0.894 (inactive),1.38,0.134,0.551,1.37,1.15,0.227 (inactive),0.282,32.6 (active),32.7 (active),3.01 (inactive),4 (inactive),0.328,-1.43 (inactive),-0.743 (inactive),-1.77
